Bioassay records from PubChem.
The sample as a whole holds a higher share of hits than the screen did.
Dicer inh: human Dicer pre-microRNA cleavage inhibition; cat-ELCCA pre-miR-21 Dicer processing, chemiluminescence; stronger effect = higher value; z-score at 25 µM; Q9UPY3; 47,000 tested, 6% active; in the data active = z-score above about 3, passing the limit was not always enough;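 note: higher signal means more uncleaved substrate so more Dicer inhibition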
Target sequence (Q9UPY3 whole entry, looked up): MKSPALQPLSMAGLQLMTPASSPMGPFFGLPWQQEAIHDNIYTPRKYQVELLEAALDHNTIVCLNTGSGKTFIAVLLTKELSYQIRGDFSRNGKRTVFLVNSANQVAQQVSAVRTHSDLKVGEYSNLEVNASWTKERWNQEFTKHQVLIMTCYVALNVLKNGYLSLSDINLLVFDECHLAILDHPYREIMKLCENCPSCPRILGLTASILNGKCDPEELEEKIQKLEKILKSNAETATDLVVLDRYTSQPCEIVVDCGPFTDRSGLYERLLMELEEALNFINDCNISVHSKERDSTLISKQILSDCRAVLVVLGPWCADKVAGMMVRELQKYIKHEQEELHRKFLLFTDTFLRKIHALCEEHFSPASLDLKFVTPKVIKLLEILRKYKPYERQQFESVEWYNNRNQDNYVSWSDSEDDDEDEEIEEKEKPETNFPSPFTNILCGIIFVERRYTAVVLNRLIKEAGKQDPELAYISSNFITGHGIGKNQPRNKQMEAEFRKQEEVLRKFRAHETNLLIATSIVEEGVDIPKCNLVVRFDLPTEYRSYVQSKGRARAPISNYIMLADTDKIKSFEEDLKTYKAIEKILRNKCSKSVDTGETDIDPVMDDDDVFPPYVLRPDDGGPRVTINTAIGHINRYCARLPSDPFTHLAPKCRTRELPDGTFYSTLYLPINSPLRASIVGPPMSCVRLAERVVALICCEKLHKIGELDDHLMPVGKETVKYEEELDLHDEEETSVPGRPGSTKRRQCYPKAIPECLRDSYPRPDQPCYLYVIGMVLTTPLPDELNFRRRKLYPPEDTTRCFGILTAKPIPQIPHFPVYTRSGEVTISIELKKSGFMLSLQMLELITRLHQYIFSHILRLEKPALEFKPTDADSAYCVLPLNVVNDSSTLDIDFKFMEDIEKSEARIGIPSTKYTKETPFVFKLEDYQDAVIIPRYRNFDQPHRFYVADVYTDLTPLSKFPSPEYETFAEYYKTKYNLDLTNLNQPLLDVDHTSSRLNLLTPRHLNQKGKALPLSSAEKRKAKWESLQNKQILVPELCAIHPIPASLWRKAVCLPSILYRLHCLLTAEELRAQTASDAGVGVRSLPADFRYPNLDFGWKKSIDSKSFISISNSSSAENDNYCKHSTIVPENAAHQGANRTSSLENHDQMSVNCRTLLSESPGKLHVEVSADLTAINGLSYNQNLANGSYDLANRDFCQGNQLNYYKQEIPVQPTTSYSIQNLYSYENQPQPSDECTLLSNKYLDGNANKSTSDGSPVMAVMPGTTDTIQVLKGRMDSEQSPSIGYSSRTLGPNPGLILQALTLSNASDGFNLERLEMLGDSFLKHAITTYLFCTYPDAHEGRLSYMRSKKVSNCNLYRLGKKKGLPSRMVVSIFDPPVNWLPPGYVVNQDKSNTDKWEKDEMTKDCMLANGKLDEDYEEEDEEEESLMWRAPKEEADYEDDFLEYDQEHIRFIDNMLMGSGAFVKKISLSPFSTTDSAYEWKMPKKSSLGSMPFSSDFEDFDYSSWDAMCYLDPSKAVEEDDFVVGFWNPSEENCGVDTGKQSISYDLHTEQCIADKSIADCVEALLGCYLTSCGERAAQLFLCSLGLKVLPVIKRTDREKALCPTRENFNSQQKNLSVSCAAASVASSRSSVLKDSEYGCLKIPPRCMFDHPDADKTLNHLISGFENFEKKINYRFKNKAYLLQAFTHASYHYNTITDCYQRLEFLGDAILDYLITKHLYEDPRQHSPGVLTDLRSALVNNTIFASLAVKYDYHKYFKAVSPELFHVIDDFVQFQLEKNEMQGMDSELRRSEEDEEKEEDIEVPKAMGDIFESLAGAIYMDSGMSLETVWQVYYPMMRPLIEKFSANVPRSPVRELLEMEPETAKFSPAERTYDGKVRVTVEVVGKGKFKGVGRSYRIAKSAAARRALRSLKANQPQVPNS
Large screens that a line does not name were inactive.

Cc1c(C)c(C)c(S(=O)(=O)Oc2cccnc2)c(C)c1C	Dicer inh 3.8
COc1ccc(Nc2n[nH]c(N)n2)cc1	Dicer inh 5.6
Cc1ccc2oc(C(F)(F)F)cc(=O)c2c1	Dicer inh 3.55
N#CC1=C(O)Cn2c1nc(=O)c1ccccc12	none
CC(C)NC(=O)O/N=C(\N)COc1ccc(C(C)(C)C)cc1	none
COc1ccc(C2C(C#N)=C(N)Oc3n[nH]c(-c4ccccc4)c32)c(OC)c1 (stereo not given)	none
CCc1ccc(-c2c(C#N)c(N)nc3c2CCCCCC3)s1	none
COC(=O)c1scc(NS(=O)(=O)c2ccc(Cl)cc2Cl)c1C(=O)OC	none
CCn1c(NCc2ccc(N(C)C)cc2)nc2ccccc21	none
Clc1ccc(-c2noc(CC3CCCCC3)n2)cc1	none
CCCc1c(O)ccc2c(=O)cc(C(=O)O)oc12	none
Clc1ccc(-c2cnc(SCc3c(Cl)cccc3Cl)o2)cc1	none
O=C(NNC(=S)Nc1ccc(F)cc1)c1ccccc1Cl	Dicer inh 4.67
Cc1ccccc1Cn1c(NCC2CCCO2)nc2c1c(=O)n(C)c(=O)n2C (stereo not given)	none
CN(C)CCCOC(=O)c1ccc2c(c1)OCO2	none
COc1ccc(OC)c(NC(=O)CSc2nc3ccccc3nc2N2CCCC2)c1	none
Cc1cc(-c2ccccc2)n(-c2cccc3cccnc23)n1	none
OCCNCC(O)Cn1c2ccccc2c2ccccc21 (stereo not given)	Dicer inh 4.5
Nc1c(C(=O)NCc2ccco2)sc2nc(-c3ccncc3)ccc12	none
COc1cc(Cl)ccc1N=Cc1c(O)c2c(=O)n(C)c(=O)n(C)c2n(C)c1=O	none
COCCN1C(=O)C(=O)/C(=C(\O)c2ccc(Cl)cc2)C12C(=O)N(C)c1ccccc12 (stereo not given)	none
Cc1ccc(C(=O)CSc2ncn[nH]2)c(C)c1	none
O=C(CC1(O)C(=O)Nc2ccc(Cl)cc21)c1ccc(Cl)cc1 (stereo not given)	none
CC(C)S(=O)(=O)c1csc(NC(=O)Nc2cc(C(F)(F)F)cc(C(F)(F)F)c2)c1Cl	none
O=C(Nc1ccccc1)Nc1ccc2ncccc2c1	none
Cc1cc(S(=O)(=O)c2nc3ccc(Cl)cc3s2)c(C)cc1Cl	none
O=C(OCc1ccc(Cl)cc1)c1cnc(Nc2cccc(C(F)(F)F)c2)nc1C(F)(F)F	none
COc1ccc(Cl)cc1-c1nc2ccc(OC(C)=O)cc2c(=O)o1	none
CCOC(=O)CNC(=O)c1ccccc1	none
COc1cc(OC)cc(C(=O)Nc2nc3c(s2)CCc2cc(OC)ccc2-3)c1	none
O=C(NNc1cc(C(F)(F)F)ccn1)c1cccc(C(F)(F)F)c1	none
O=C(NCCN1CCOCC1)c1cc2nc3c(c(C(F)(F)F)n2n1)CCc1ccccc1-3	Dicer inh 4.3
O=C(NCCN1CCOCC1)c1cc2nc(-c3ccc(Br)cc3)cc(C(F)(F)F)n2n1	none
O=C(Nc1ccc(OCc2ccccc2)cc1)Oc1ccccc1N1CCCCC1	Dicer inh 4.8
Cc1nc2n(CC(=O)N3CCCC3)c3ccccc3n2n1	none
CN(CCOC(=O)c1ccco1)C(C)(C)C	Dicer inh 3.37
FC(F)(F)c1cc(-c2ccco2)nc2c(-c3ccccc3)cnn12	none
Cc1ccc(OCC(=O)O)c([N+](=O)[O-])n1	none
COc1cc2c(cc1OC)-c1c(C#N)c(-c3ccc(Cl)cc3)c(C(=O)c3cccs3)n1CC2	none
CCOC(=O)C1=C(C)NC2=C(C(=O)CCC2)C1c1cc(Cl)c(O)c(OC)c1 (stereo not given)	none
CC(C)(C)C(=O)Nc1cccc(F)c1C(=O)O	none
Cc1ccc(C)c(NS(=O)(=O)c2cccc3cccnc23)c1	none
CCOc1c(N2CC(C)OC(C)C2)c(=O)c1=O (stereo not given)	Dicer inh 6
O=c1[nH]c(-c2ccc(Cl)cc2)nc2c1CSC2	none
O=C1SC(Nc2cccc(F)c2)C(=O)N1c1ccccc1 (stereo not given)	Dicer inh 7.3
COC(=O)/C(C#N)=C/c1ccc(Cl)cc1	none
O=C1c2oc3ccccc3c(=O)c2C(c2ccc(O)cc2)N1Cc1ccccc1Cl (stereo not given)	none
Fc1ccc(Cc2cnc(Nc3ccc(F)cc3)s2)cc1	none
CSC(=CC(=O)c1ccc(Oc2ccccc2)cc1)SC	none
O=S(=O)(c1ccccc1)n1nc(-c2ccccc2)nc1NCc1ccc(F)cc1	none
O=S(=O)(Nc1nc(-c2ccc(Cl)cc2Cl)cs1)c1ccc(Cl)cc1	none
CC(C)(C)c1cc2nc(C(F)(F)F)cc(NNC(=O)c3ccccc3)n2n1	Dicer inh 6.7
CCOc1ccccc1C1C(C#N)=C2N=C(N)c3ccccc3N2C2=C1C(=O)CCC2 (stereo not given)	none
NN(CCO)C(=S)Nc1ccc(OC(F)(F)F)cc1	none
COc1ccc(C2CC(c3ccc(Br)cc3)=NN2C(=O)CSc2nncn2C)cc1 (stereo not given)	none
CN1CCN(C(c2ccccc2)c2ccccc2)CC1	none
CC(C)NC(=O)N1CCc2sccc2C1c1ccc(Cl)cc1 (stereo not given)	none
O=c1c([N+](=O)[O-])c[nH]n(-c2ccccc2)c1=O	Dicer inh 4.42
COc1cc2c(cc1OC)-c1c(C#N)c(-c3ccc4c(c3)OCO4)c(C(C)=O)n1CC2	none
CCn1nc(-c2cccs2)cc1C(=O)NC(C)C	none
O=C1OC(c2ccccc2)=N/C1=C/c1cccs1	none
CC(C)N(Cc1ccccc1)C(=O)Nc1cc(Cl)cc(Cl)c1	none
